About 83,000 compounds went through this panel and 20% of them were active in at least one assay; those are over-represented in the sample as a whole.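 Percent growth is the endpoint: 0 to 100 indicates growth inhibition (40 means 60% inhibition), 0 means no net growth, and negative values indicate cell death.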 A number with no mark means an inactive call. Activity calls are given as the source filed them. Rule for the calls: active = growth percent below 10; inactive = the rest.
Assays:
Experiment in all cases: NCI-60 one-dose screen, 48 h (100 = growth as untreated, 0 = no growth, -100 = all killed)
Conditions in all cases: 10 µM unless noted
[1] = tested on: SK-MEL-2 melanoma
[2] = tested on: EKVX NSCLC
[3] = tested on: SN12C renal
[4] = tested on: UO-31 renal
[5] = tested on: TK-10 renal
[6] = tested on: ACHN renal
[7] = tested on: CAKI-1 renal
[8] = tested on: A498 renal
[9] = tested on: CCRF-CEM leukemia
[10] = tested on: MOLT-4 leukemia

SMILES	growth [1]	growth [2]	growth [3]	growth [4]	growth [5]	growth [6]	growth [7]	growth [8]	growth [9]	growth [10]
Cn1cccc1/C=C1\C(=O)Nc2ccccc21	114%	34.4%	94%	62.9%	72.2%	98.2%	86%	125%	104%	97.7%
COc1cc(C(=O)c2c(N)ncn2-c2ccccc2)cc(OC)c1OC	104%	102%	88.2%	81.2%	106%	102%	92.3%	90.2%	92.5%	109%
Cc1[nH]c(/C=C/C(=O)c2ccc(C(F)(F)F)c(F)c2)c(C)c1C(=O)NCC(C)C	110%	96.1%	97.9%	92%	109%	101%	94.8%	69%	101%	101%
CC1(C)CC2=C3C=C[C@@H]4[C@@]5(C)CC[C@H](O)C(C)(C)[C@@H]5CC[C@@]4(C)[C@]3(C)CC[C@@]2(C(=O)O)CC1=O	37.1%	61.4%	54.4%	16.5%	33.5%	13%	28.2%	57%	25.2%	44.2%
O=C(Cn1nnc([N+](=O)[O-])n1)c1ccccc1	73.3%	100%	102%	85.1%	92%	107%	77.7%	48.6%	58.6%	95.3%
COc1ccc(NC(=O)c2cccc(C3CCc4c(cc(OC)c(OC)c4OC)O3)c2)cc1 (centres undefined)	9.28% (active)	47%	31.4%	28.8%	43.7%	41.1%	44.6%	-8.67% (active)	-1.05% (active)	9.23% (active)
CCOc1ccc(NC(=O)c2cc(OC)c(OC)c(OC)c2)cc1	16.1%	54.1%	56%	52%	60.3%	55.9%	39.8%	-0.366% (active)	27.9%	31.6%
CCc1ccc(CCC(=O)Nc2ncc(Cc3ccc(Cl)cc3)s2)o1	44.1%	37.2%	44.8%	43%	60%	48.3%	31.9%	0.963% (active)	22.4%	36.5%
N#Cc1c(-c2ccccc2)c(C#N)c2c(C#N)c(N)nn2c1N	9.95% (active)	47.3%	51.7%	52.1%	67%	60.9%	47%	-8.04% (active)	13.3%	11.7%
CC1=NN(c2ccc(Cl)cc2)CC1(C)N=O (centres undefined)	105%	70.1%	88.4%	32.8%	105%	15.2%	60.4%	101%	34%	44.6%
COc1cccc(/C=C/C(=O)c2cc3c(N)c(C(=O)Nc4ccccc4C)sc3nc2C)c1	27.3%	91.7%	13.9%	38.5%	74.1%	56.1%	32.2%	75.7%	9.22% (active)	32.6%
COc1cc(-c2nc3occn3c2-c2ccnc(NCCCNS(=O)(=O)c3ccccc3)n2)ccc1F	34.2%	44.7%	44%	11.5%	49.5%	37.3%	29.7%	57.1%	17.3%	11%
CCOC(=O)c1c(C)nn(CC(O)c2ccccc2)c1NC(=O)Nc1cccc(F)c1 (centres undefined)	90.9%	91.2%	84.1%	74.8%	110%	89.7%	83.4%	70.9%	89.3%	88.7%
COc1ccc(C(c2cc(OC)c(OC)c(OC)c2)N2CCCC2)cc1 (centres undefined)	55.7%	87.8%	108%	75.1%	88.3%	103%	77.5%	31.2%	71.2%	78.1%
O=C(/C=C/C12c3ccccc3C(c3ccccc31)C1C(=O)NC(=O)C12)c1ccc(F)cc1 (centres undefined)	-52.2% (active)	19.1%	11.2%	15.8%	16.8%	4.11% (active)	16.7%	-6.86% (active)	-0.929% (active)	2.98% (active)
COc1ccc2nc3cc(Cl)ccc3c(NCCN)c2c1	98.5%	-47.5% (active)	-60.4% (active)	-19.4% (active)	-76.2% (active)	-91.7% (active)	-96.5% (active)	55.5%	-13.3% (active)	-40.9% (active)
O=C(CCCCNC(=O)c1cc(=O)c(O)co1)Nc1ccccc1	98.8%	95.6%	88.4%	76.4%	98.3%	31.5%	94.3%	98.2%	6.26% (active)	20.3%
C=C1C(=O)O[C@H]2[C@H]1CC/C(Cn1cc(-c3cc(C(F)(F)F)cc(C(F)(F)F)c3)nn1)=C\CC[C@@]1(C)O[C@@H]21	-84.1% (active)	-97.1% (active)	-77.5% (active)	-96.3% (active)	-99.4% (active)	-92.6% (active)	-95.3% (active)	-94.5% (active)	-32.9% (active)	-28.2% (active)
NNC(=S)N/N=C/c1ccccn1	59.6%	31.6%	30%	14.7%	46.9%	17%	14.2%	70.4%	12%	12%
C=C(CO)[C@@H]1CC[C@]2(COC3CCCCO3)CC[C@]3(C)[C@H](CC[C@@H]4[C@@]5(C)C=C(C=O)C(=O)C(C)(C)[C@@H]5CC[C@]43C)[C@@H]12 (some centres undefined)	-57.3% (active)	-82.8% (active)	-67.3% (active)	-96.9% (active)	-96.2% (active)	-100% (active)	-76% (active)	-97.7% (active)	-62.9% (active)	-32.2% (active)
CS(=O)(=O)Nc1cncc(-c2ccc3ncnc(Nc4ccc(F)c(Cl)c4)c3c2)c1	8.23% (active)	0.905% (active)	33.9%	38.1%	-2.22% (active)	32.3%	44.7%	-7.33% (active)	11.8%	-22.8% (active)
CCOC(=O)c1n[nH]n2c1nc(=O)c1cnn(C)c12	99.6%	102%	105%	84.4%	97.6%	105%	103%	110%	95.6%	99.7%
CC[C@@H](c1ccc2cc(OC)ccc2c1)C(C)(C)C(=O)F	94.8%	96.1%	105%	97%	126%	104%	76.8%	98.4%	114%	99.2%
O=c1ccc2nc(C(F)(F)F)nn(-c3ccccc3)c-2c1	78.3%	95.8%	67.9%	24%	-98% (active)	-89% (active)	56%	80%	-0.269% (active)	-20.5% (active)
CCCCc1oc2ccccc2c1C(=O)c1ccc(O)cc1	99.8%	92.3%	71.2%	78.3%	101%	88.8%	68.4%	90.9%	51.9%	59.7%
O=C(O)CCCc1cnc2c3sccc3nc(SCc3c(Cl)cccc3Cl)n12	20.6%	63%	57.2%	49%	65.3%	61.1%	42.2%	46.1%	31.2%	50.5%
CCN(CCO)CC(C)Nc1ccc([N+](=O)[O-])c2sc3ccccc3c(=O)c12 (centres undefined)	36.6%	25.7%	28.2%	-15.6% (active)	58.8%	11.5%		50.6%	35.6%	17.3%
